Assay results: PubChem BioAssay (Tox21)
Inconclusive results are not listed. The source made the active and inactive calls. Unless noted, calls come from the whole dose curve; as a rule, active = well fitted curve in the direction sought with a large enough effect in the repeat runs; inconclusive = weak or mixed curves; inactive = no such curve, though single readings can be large; an effect the other way counts as inactive or inconclusive.

Key:
[1] = qHTS RealTime-Glo MT Cell Viability Assay in HEK293 cells - 0 hour (AID 1224880); note: top concentration of the series differs between compounds; nearly all actives have a fitted effect of over 45% in size
Method in brief: (§1)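 Kinetic, non-lysing viability readout. Seed HEK293 (600/well) with reagent, incubate 5 h at 37 C/5% CO2, pin 23 nL compound in DMSO, incubate at 37 C, read luminescence at 0, 8, 16, 24, 32, 40 h.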

[2] = A CellTox Green Cytotoxicity Assay to monitor cytotoxicity in HEK293 cells - 32 hour (AID 1224881); note: nearly all actives have a fitted effect of over 40% in size
Method in brief: (§2)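 Real-time, in one plate: 600 HEK293 cells/well with dead-cell DNA dye, pinned compound after 5 h, 37 C incubation over 40 h; viable cells give no appreciable fluorescence.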

[3] = A CellTox Green Cytotoxicity Assay to monitor cytotoxicity in HepG2 cells - 0 hour (AID 1224882); note: nearly all actives have a fitted effect of over 35% in size
Method in brief: (§3)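 Cytotoxicity was tracked as dead-cell DNA fluorescence in HepG2 cells treated with test compounds at 37 C; each time-point value comes from one kinetic series spanning 0, 8, 16, 24, 32 and 40 h.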

[4] = A CellTox Green Cytotoxicity Assay to monitor cytotoxicity in HepG2 cells - 32 hour (AID 1224883); note: nearly all actives have a fitted effect of over 50% in size
Method in brief: as §3

[5] = A CellTox Green Cytotoxicity Assay to monitor cytotoxicity in HEK293 cells - 8 hour (AID 1224884); note: nearly all actives have a fitted effect of over 35% in size
Method in brief: as §2

[6] = qHTS RealTime-Glo MT Cell Viability Assay in HepG2 cells - 16 hour (AID 1224885); note: nearly all actives have a fitted effect of over 50% in size
Method in brief: (§4)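 Viability was tracked continuously by NanoLuc luminescence from prosubstrate reduced by living HepG2 cells, at successive time points over 40 h of compound exposure. Cells with reagent were preincubated 5 h at 37 °C before compound addition.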

[7] = qHTS RealTime-Glo MT Cell Viability Assay in HEK293 cells - 24 hour (AID 1224886); note: top concentration of the series differs between compounds; nearly all actives have a fitted effect of over 50% in size
Method in brief: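 Viability tracked continuously by luminescence as live cells reduce a prosubstrate for NanoLuc; HEK293 cells preincubated 5 h, compound-treated at 37 C, and read at 0, 8, 16, 24, 32 and 40 h.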

[8] = qHTS RealTime-Glo MT Cell Viability Assay in HEK293 cells - 8 hour (AID 1224887); note: top concentration of the series differs between compounds; nearly all actives have a fitted effect of over 50% in size
Method in brief: as §1

[9] = A CellTox Green Cytotoxicity Assay to monitor cytotoxicity in HEK293 cells - 16 hour (AID 1224888); note: nearly all actives have a fitted effect of over 35% in size
Method in brief: as §2

[10] = A CellTox Green Cytotoxicity Assay to monitor cytotoxicity in HepG2 cells - 8 hour (AID 1224890); note: nearly all actives have a fitted effect of over 45% in size
Method in brief: as §3

[11] = qHTS assay to identify small molecule antagonists of the estrogen receptor alpha (ER-alpha) signaling pathway using the BG1 cell line in the presence of 0.1 nM 17-beta-estradiol - cell viability counter screen (AID 1259241); note: nearly all actives have a fitted effect of over 40% in size
Method in brief: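 In this screen, hormone-deprived VM7Luc4E2 cells were seeded at 4,000 per well, dosed with compound and 0.1 nM estradiol final, and incubated 22 hr at 37C and 5% CO2; fluorogenic live-cell protease signal reported viability.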

[12] = qHTS assay to identify small molecule antagonists of the androgen receptor (AR) signaling pathway using the MDA cell line in the presence of 0.5 nM R1881 - cell viability counter screen (AID 1259242); note: nearly all actives have a fitted effect of over 45% in size
Method in brief: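 Cells seeded at 3,000/well and allowed 5 hr at 37C, 0% CO2 before compound transfer and R1881 (0.5 nM final) addition; 16 hr later, live-cell protease fluorescence indicated cytotoxicity.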

[13] = target: Estrogen receptor (Homo sapiens) (UniProt P03372); experiment: qHTS assay to identify small molecule antagonists of the estrogen receptor alpha (ER-alpha) signaling pathway using the BG1 cell line in the presence of 0.1 nM 17-beta-estradiol (AID 1259244); note: nearly all actives have a fitted effect of over 50% in size
Estrogen receptor (Homo sapiens), sequence (P03372 whole entry, looked up): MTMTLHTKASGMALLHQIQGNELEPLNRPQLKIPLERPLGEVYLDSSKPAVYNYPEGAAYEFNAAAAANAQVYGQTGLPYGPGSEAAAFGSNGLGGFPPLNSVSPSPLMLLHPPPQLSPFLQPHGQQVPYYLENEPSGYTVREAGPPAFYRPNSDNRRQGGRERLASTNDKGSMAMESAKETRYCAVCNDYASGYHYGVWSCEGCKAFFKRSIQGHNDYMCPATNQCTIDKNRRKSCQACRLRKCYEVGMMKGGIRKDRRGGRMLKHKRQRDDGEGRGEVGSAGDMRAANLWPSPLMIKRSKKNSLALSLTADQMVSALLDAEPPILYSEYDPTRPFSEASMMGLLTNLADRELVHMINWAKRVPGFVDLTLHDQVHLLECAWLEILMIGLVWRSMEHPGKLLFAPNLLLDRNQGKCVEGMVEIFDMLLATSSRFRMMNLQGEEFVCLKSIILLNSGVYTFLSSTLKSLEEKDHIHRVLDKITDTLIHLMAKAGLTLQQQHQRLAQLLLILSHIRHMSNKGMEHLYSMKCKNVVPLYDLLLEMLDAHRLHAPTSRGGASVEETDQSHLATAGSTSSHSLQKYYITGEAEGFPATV
Method in brief: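 Luciferase signal from VM7Luc4E2 ERE-reporter cells, co-dosed with test compound and 0.1 nM final 17beta-estradiol for 22 h, read with ONE-Glo.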

[14] = qHTS assay to identify small molecule HDAC inhibitors (AID 1259364);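 note: wild-type HCT-116 cells with endogenous class I/II HDAC activity; top concentration of the series differs between compounds; nearly all actives have a fitted effect of over 45% in size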
Method in brief: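 HCT-116 wt cells, 1,500/well, overnight attach. Compounds (DMSO) 2 h, 37 °C. HDAC-Glo I/II, 30 min RT. Luminescence.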

[15] = qHTS assay to identify small molecule HDAC inhibitors - cell viability counter screen (AID 1259365)
Method in brief: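 Measured quantity is CellTiter-Glo luminescence from wild-type HCT-116 cells after compound incubation of 2hr at 37C, 5% CO2; reagent developed 30min at room temperature.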

[16] = qHTS assay to identify small molecule agonists of the sonic hedgehog signaling (Shh) pathway - cell viability counter screen (AID 1259366); note: nearly all actives have a fitted effect of over 50% in size
Method in brief: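 In quantitative high-throughput format, 3T3 Gli1-Luc cells were exposed to compounds for 24hr and multiplexed for viability using CellTiter-Fluor, incubated 1hr at 37C before the fluorescence read.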

[17] = qHTS assay to identify small molecule antagonists of the sonic hedgehog signaling (Shh) pathway - cell viability counter screen (AID 1259367); note: nearly all actives have a fitted effect of over 55% in size
Method in brief: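 Fluorescence read-out (CellTiter-Fluor, 1 hr at 37C) taken after 23 hr compound treatment of 3T3 Gli1-Luc cells stimulated with conditioned medium. Cells were seeded at 2,000 per well and pre-incubated 4 hr.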

[18] = qHTS RealTime-Glo MT Cell Viability Assay in HepG2 cells - 0 hour (AID 1224889); note: nearly all actives have a fitted effect of over 50% in size
Method in brief: as §4

[19] = target: Androgen receptor (Homo sapiens) (UniProt P10275); experiment: qHTS assay to identify small molecule antagonists of the androgen receptor (AR) signaling pathway using the MDA cell line in the presence of 0.5 nM R1881 (AID 1259243); note: nearly all actives have a fitted effect of over 50% in size
Androgen receptor (Homo sapiens), sequence (P10275 whole entry, looked up): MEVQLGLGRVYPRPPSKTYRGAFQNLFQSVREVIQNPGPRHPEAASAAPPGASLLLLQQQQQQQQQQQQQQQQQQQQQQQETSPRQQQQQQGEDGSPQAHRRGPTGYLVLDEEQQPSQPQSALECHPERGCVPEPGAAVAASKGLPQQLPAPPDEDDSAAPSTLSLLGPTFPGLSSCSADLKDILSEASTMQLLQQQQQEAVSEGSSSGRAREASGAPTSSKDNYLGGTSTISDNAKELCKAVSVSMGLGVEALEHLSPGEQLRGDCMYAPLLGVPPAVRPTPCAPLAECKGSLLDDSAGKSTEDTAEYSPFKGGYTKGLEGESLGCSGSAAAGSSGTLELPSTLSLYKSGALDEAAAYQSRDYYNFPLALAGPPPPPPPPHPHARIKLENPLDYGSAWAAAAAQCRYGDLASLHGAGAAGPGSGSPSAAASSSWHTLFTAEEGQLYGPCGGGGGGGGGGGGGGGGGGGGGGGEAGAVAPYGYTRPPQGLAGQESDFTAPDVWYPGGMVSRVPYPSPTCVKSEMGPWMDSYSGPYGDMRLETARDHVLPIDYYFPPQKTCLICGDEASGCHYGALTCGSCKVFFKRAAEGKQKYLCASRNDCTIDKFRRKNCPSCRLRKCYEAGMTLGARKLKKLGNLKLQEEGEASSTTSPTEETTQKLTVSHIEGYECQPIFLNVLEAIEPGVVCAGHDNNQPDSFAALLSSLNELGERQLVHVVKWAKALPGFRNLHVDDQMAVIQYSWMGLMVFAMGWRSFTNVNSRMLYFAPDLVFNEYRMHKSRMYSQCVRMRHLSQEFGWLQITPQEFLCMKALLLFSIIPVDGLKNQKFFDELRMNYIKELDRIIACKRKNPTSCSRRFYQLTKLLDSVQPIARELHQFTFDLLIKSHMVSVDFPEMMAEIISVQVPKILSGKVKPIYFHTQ
Method in brief: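 Luminescence from an AR/GR-responsive MMTV-luciferase construct in MDA-kb2 breast carcinoma cells, read 30 min after ONE-Glo, following 16 hr co-treatment with compounds and 0.5 nM R1881.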

[20] = qHTS assay to identify small molecule phospholipidosis (PLD) inducers (AID 1259344; active = well fitted curve in the direction sought with a large enough effect; an effect the other way counts as inactive or inconclusive)
Method in brief: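 Read-out is LipidTOX Red fluorescence (ex 595/em 615) imaged in HepG2 cells after 24 h compound exposure at 37 C, with Hoechst nuclear counterstain (ex 352/em 461) allowing per-cell normalisation.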

Measured: Potency

Nc1cccc2c(=O)[nH][nH]c(=O)c12
inactive: [1] | [2] | [3] | [4] | [5] | [6] | [7] | [8] | [9] | [10] | [11] | [12] | [13] | [14] | [15] | [16] | [17]

O=[N+]([O-])c1ccccc1CCO
inactive: [1] | [2] | [3] | [4] | [5] | [6] | [7] | [8] | [9] | [10] | [11] | [12] | [14] | [15] | [16] | [17]

O=C1CCCN1CCO
inactive: [1] | [2] | [3] | [4] | [5] | [6] | [7] | [9] | [10] | [11] | [12] | [13] | [14] | [15] | [16] | [17]

CCCc1nc(C)c2c(=O)[nH]c(-c3cc(S(=O)(=O)N4CCN(CC)CC4)ccc3OCC)nn12
inactive: [1] | [2] | [3] | [4] | [5] | [6] | [8] | [9] | [18] | [10] | [11] | [12] | [19] | [20] | [14] | [15] | [16] | [17]

C1=COCCC1
inactive: [1] | [2] | [3] | [4] | [5] | [6] | [7] | [8] | [9] | [10] | [11] | [12] | [13] | [14] | [15] | [16] | [17]

C1CCN(CN2CCCCC2)CC1
inactive: [1] | [2] | [3] | [4] | [5] | [6] | [8] | [9] | [18] | [10] | [11] | [12] | [13] | [14] | [15] | [16]

C[C@@H](O)[C@H]1C(=O)N2C(C(=O)O)=C(S[C@@H]3CN[C@H](CNS(N)(=O)=O)C3)[C@H](C)[C@H]12
inactive: [1] | [2] | [3] | [4] | [5] | [6] | [8] | [9] | [18] | [10] | [11] | [12] | [13] | [20] | [14] | [15] | [16]

N#CCCCC(C#N)CCC#N (stereo not drawn)
inactive: [1] | [2] | [3] | [4] | [5] | [6] | [7] | [8] | [9] | [10] | [11] | [12] | [13] | [14] | [15] | [16]
